ALOX15 inhib: qHTS Assay for Inhibitors of 15-hLO (15-human lipoxygenase); purified 15hLO-1, xylenol orange hydroperoxide absorbance; Potency, µM (series often up to 57.1 µM), for the others: top-dose activity change, negative = inhibition, most hits filed as inhibitors; 1.4% of 74,000 active; AID 887, 2007; note: % is set by controls: 0 for no effect and ±100 for the full control effect; nearly all actives have a fitted effect of over 55% in size
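Purified human 15hLO-1 (40 nM) in 25 mM Hepes pH 7.5, 0.01% Triton X-100, preincubated 15 min RT with compound, then 50 uM arachidonic acid for 6 min. Hydroperoxide read by ferrous/xylenol orange, 30 min; 573/405 nm absorbance ratio gave progress.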
Casp1 inh: qHTS Assay for Allosteric/Competitive Inhibitors of Caspase-1 | Caspase-1 enzyme, Ac-WEHD-AFC fluorogenic rate | Potency, µM (highest dose often 57.5 µM), inactives show at the highest dose activity change, negative = inhibition, most hits filed as inhibitors | 0.03% of 75,000 active | P29466;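 note: plate controls were vehicle for no effect and no substrate for full effect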
15-hLO-2 inh: qHTS Assay for Inhibitors of 15-hLO-2 (15-human lipoxygenase 2); purified 15hLO-2, xylenol orange hydroperoxide absorbance; 0.56% of 110,000 active; Polyunsaturated fatty acid lipoxygenase ALOX15B (Homo sapiens), O15296; Potency, µM (highest dose often 57.1 µM), for the others: at the top dose activity change, negative = inhibition, actives largely listed as inhibitors; note: % is set by controls: 0 for no effect and ±100 for the full control effect; nearly all actives have a fitted effect of over 60% in size
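Read-out: hydroperoxide product oxidises ferrous iron, measured as xylenol orange complex via the 573-to-405 nm absorbance ratio after 30 min. Reaction: 50 nM enzyme, 15 min compound preincubation, 45 uM arachidonic acid, 90 min RT, Hepes pH 7.5 with Triton X-100.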
ERK AVP block: qHTS Assay for Inhibitors of the ERK Signaling Pathway using a Homogeneous Screening Assay; HEK293-V1b, vasopressin-stimulated pERK AlphaScreen; Potency, µM (doses to about 57.5 µM), inactives show at the highest dose activity, negative = inhibition, usual class: inhibitors; 0.99% of 72,000 active; AID 995, 2007; note: % is set by controls: 0 for no effect and ±100 for the full control effect; nearly all actives have a fitted effect of over 55% in size
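V1b-HEK293 cells; cpd 30 min 37C; 25 nM vasopressin 5 min; lyse 10 min; AlphaScreen beads 5 hr RT. Normalized to DMSO basal and 25 nM vasopressin; AC50 by Hill fit.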
Casp7 inh: qHTS Assay for Allosteric/Competitive Inhibitors of Caspase-7. Potency, µM (series often up to 57.5 µM), without a hit: at the top dose activity change, negative = inhibition, actives largely listed as inhibitors. P55210. 0.02% of 75,000 active. recombinant caspase-7, Ac-DEVD-AFC fluorescence rate; active = well fitted inhibition curve with a large enough effect in the main read-out, with a control signal flat, not every such curve was filed as active; inconclusive = small, poorly fitted or top-dose-only effect, or a change in a side signal; note: % of control where 0% means no effect
* marks the source's active call; other numbers are inactive results; ? = inconclusive; [ ] = dose if it differs, or a comment. Compounds with a hit are over-represented: about 1.7% of the library has one in this group of screens. Unless noted, calls come from the whole dose curve; as a rule, active = well fitted curve in the direction sought with a large enough effect; inconclusive = small, poorly fitted or top-dose-only effect, or another doubt; inactive = no such curve, though single readings can be large; an effect the other way counts as inactive or inconclusive. Potency is the fitted concentration of half-maximal effect.

SMILES	ALOX15 inhib	Casp1 inh	15-hLO-2 inh	ERK AVP block	Casp7 inh
CC1/C=C/C=C/CC/C=C/C=C/C=C/C=C/C(OC2OC(C)C(O)C(N)C2O)CC2O[C@](O)(CC(O)C(O)CCC(O)CC(O)CC(O)CC(=O)OC(C)C(C)C1O)CC(O)C2C(=O)O (some centres undefined)	-9.1%	0.2%	-6.7%	21.9%	0.2%
O=[N+]([O-])c1ccc(O[C@H]2O[C@@H](CO)[C@@H](O)[C@@H](O)[C@@H]2F)c([N+](=O)[O-])c1	-0.8%	-1.0%	-2.2%	-25.0%	-1.5%
N#CC(C#N)=NNc1ccc(OC(F)(F)F)cc1	?	-11.9%	15.8µM*	25.8%	-6.6%
CSC([N-]/N=C/c1cccc(C)n1)=[S]=[Cu].CS[C@H]([S-])[N-]/N=C/c1cccc(C)n1	?	-1.6%[11.5 µM]	3.16µM*	?	-1.8%[11.5 µM]
CN(c1ccccc1)S(=O)(=O)c1cccc(C(=O)N2CCN(c3ccccn3)CC2)c1	3.0%	-0.4%	3.2%	25.1µM*	-2.7%
